# Data from the supplement of paper PMC6555819.
# Tested on: RARg:RXRa (NR concentration 270 nM, RXRa partner concentration 90 nM)
# Test: PBM binding z-score (relative to random genomic background probes); higher = stronger binding; sequences stand for … in GC…GCGATTGACAGCGTAGAATGAAGG
# Summary of the method: (§1)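 Antibodies against each partner of ligand-free nuclear receptor dimers (one per run) detected binding on custom Agilent 4×180K protein-binding microarrays after 1 h incubation. The double-stranded probes had 34-nt variable regions carrying direct-repeat seeds, single-nucleotide variants, half-site ablations and random human genomic background sequences. Binding z-scores, from regression-normalized fluorescence, use the random background probes as reference.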
row,Sequence,PBM binding z-score
1,CGTCCAAGGTCAAAGCTCAGTGAAGAGATGACGG,5.9
2,CCTACTGGGCCATCAGGTCTTTGATATCAACGTT,-0.0925
3,CGTACTGGGCCAAGGTCATTGATCAGTCAAAGCA,3.89
4,AGAATGAGGTTACCAAAGATCATGGAAACGCTTG,2.26
5,ATCTCTAGGTAGCCAAGTTCAGTGAATGCCGAAC,0.375
6,ATATGTAGGTTAAGGGTCATTCACGTTGGTTCGC,4.72
7,TCTGCTAGGTCAACGATGGTCAGCTGATCTGCTA,4
8,ACTATTACTTGACTTAGGGCAACCGATACGACGC,0.943
9,CAAACTATGTCACGAAAGGTCAAAGTCGAATGAC,6.02
10,CCGACTGGGGCAAAGGTTAACATACTCAGTACGA,4.1
11,TCTTGTAGATCAATAGAGGTTAAGAGAGTGCGCT,0.864
12,TAGCCTAGGTCAGATCGGGCCAGCATACGCTATA,2.68
13,TCTTGTAGATCAAGCAGGTTAAGAGAGCCTGAGT,-0.24
14,AGATTGAGGTTATTAAGATCAGGGAATTGCGGTC,1.07
15,ACTATTAGTTGTCTTAGGGCAACCGATACGACGC,0.149
16,ATATGTAGGTTAGCTGGGGTCATTAAGACTAGGC,3.87
17,TCTTGTAGATCAGCTGGTTAAGAAAGCTGGCCAA,-0.465
18,TGTCAAAGTTCAAAGGTAACGCAAGTATCCACAC,6.5

# Tested on: RARg homodimer (NR concentration 270 nM)
# Test: as above
# Summary of the method: as §1
row,Sequence,PBM binding z-score
1,GTACAAAGGTGAATAGGTCGTTGATGAGTAGGCG,2.79
2,CGGCCAAGGTCAGAGAGGTCAGTGAATGCCGAGT,7.62
3,TCTCGGAGGACACGAAGGTCAGAGCCTTCCAGAG,4.07
4,CCAGACAGGTGAAAGGTAACTCAGTCTGGTACGC,0.817
5,ATATGAAGGTTAGCTGGGGTCATTCAGACTAGGC,3.82
6,CCAGACAGGTGAGAAGGTACCTCAGCCTCGATTA,0.0168
7,GTACCAAGGTGAATAGCTCGTTGATGAGTAGGCG,0.489
8,AGACCAAGGTGATCGTGAGGTCGTTGATACTAAC,0.635
9,TCTTGTAGGTCAACAGGAGGTTAAGAAAGATCGA,5.18
10,CGTCCAAGGTCAAAGGTCTGTGAAGAGATGACGG,6.12
11,GCTATTAGTTTAAAGGGCAACCGAATGATTCTCG,1.44
12,ATCTCTAGGTAAAGTTCCGTGAAAGATCGATAGA,0.381
13,GTACCAAGGTGAATAGGTCGTTCATGAGTAGGCG,1.47
14,CAAACTCGGTCACCGGAAGGTCAAAGTCCGCATG,6.29
15,GCTGCTAGGTCAGGTCGGTCAGCTAACGGGTACG,4.28
16,TCGAGTAGGTTACCAACGGGGCATTCAGCTTTCT,0.504
17,CCTCGGAGGACACAAGGTCAGAGCTGTCCGCTTT,3.74
18,CCTTACGGGTCACTCCAGGTTATAGCTTCGGAGT,4.47
19,ATCTCTAGGTAAAGATTGTTCAGTGAATGCAAAT,0.361
20,CGAGACAGGTGAGAAGGTAACTCAGCCTCGATTA,0.338

row,Sequence,PBM binding z-score
1,ATCTCTAGGTAAAGATAGTTCCGTGAATGCAAAT,0.427
2,GCAGACAGGTGAAACGCAGTTAACTCAGGGTGGC,0.0446
3,CGTCCAAGGTCAAAGCTCAGTGAAGAGATGACGG,6.4
4,CCTACTGGGCCATCAGGTCTTTGATATCAACGTT,-0.00289
5,CGTACTGGGCCAAGGTCATTGATCAGTCAAAGCA,3.26
6,AGAATGAGGTTACCAAAGATCATGGAAACGCTTG,1.87
7,ATCTCTAGGTAGCCAAGTTCAGTGAATGCCGAAC,0.381
8,ATATGTAGGTTAAGGGTCATTCACGTTGGTTCGC,3.42
9,TCTGCTAGGTCAACGATGGTCAGCTGATCTGCTA,4.88
10,ACTATTACTTGACTTAGGGCAACCGATACGACGC,1.1
11,CAAACTATGTCACGAAAGGTCAAAGTCGAATGAC,5.58
12,CCGACTGGGGCAAAGGTTAACATACTCAGTACGA,2.03
13,TCTTGTAGATCAATAGAGGTTAAGAGAGTGCGCT,0.443
14,TAGCCTAGGTCAGATCGGGCCAGCATACGCTATA,3.52
15,TCTTGTAGATCAAGCAGGTTAAGAGAGCCTGAGT,-0.296
16,AGATTGAGGTTATTAAGATCAGGGAATTGCGGTC,0.837
17,ACTATTAGTTGTCTTAGGGCAACCGATACGACGC,0.589
18,ATATGTAGGTTAGCTGGGGTCATTAAGACTAGGC,3.03
19,TCTTGTAGATCAGCTGGTTAAGAAAGCTGGCCAA,-0.758
20,TGTCAAAGTTCAAAGGTAACGCAAGTATCCACAC,6.22

# Tested on: RXRa DBDmut IVT, anti-RXR (DBD mutation: RXRa K156A/R161A, NR concentration 90 nM)
# Test: as above
# Summary of the method: as §1
row,Sequence,PBM binding z-score
1,GTACAAAGGTGAATAGGTCGTTGATGAGTAGGCG,0.47
2,CGGCCAAGGTCAGAGAGGTCAGTGAATGCCGAGT,3.44
3,TCTCGGAGGACACGAAGGTCAGAGCCTTCCAGAG,0.518
4,CCAGACAGGTGAAAGGTAACTCAGTCTGGTACGC,0.137
5,ATATGAAGGTTAGCTGGGGTCATTCAGACTAGGC,1.97
6,CCAGACAGGTGAGAAGGTACCTCAGCCTCGATTA,0.0456
7,GTACCAAGGTGAATAGCTCGTTGATGAGTAGGCG,-0.348
8,AGACCAAGGTGATCGTGAGGTCGTTGATACTAAC,0.408
9,TCTTGTAGGTCAACAGGAGGTTAAGAAAGATCGA,1.42
10,CGTCCAAGGTCAAAGGTCTGTGAAGAGATGACGG,4.3
11,GCTATTAGTTTAAAGGGCAACCGAATGATTCTCG,1.56
12,ATCTCTAGGTAAAGTTCCGTGAAAGATCGATAGA,0.35
13,GTACCAAGGTGAATAGGTCGTTCATGAGTAGGCG,0.154
14,CAAACTCGGTCACCGGAAGGTCAAAGTCCGCATG,1.12
15,GCTGCTAGGTCAGGTCGGTCAGCTAACGGGTACG,0.46
16,TCGAGTAGGTTACCAACGGGGCATTCAGCTTTCT,0.191
17,CCTCGGAGGACACAAGGTCAGAGCTGTCCGCTTT,0.757
18,CCTTACGGGTCACTCCAGGTTATAGCTTCGGAGT,1.65
19,ATCTCTAGGTAAAGATTGTTCAGTGAATGCAAAT,0.286
20,CGAGACAGGTGAGAAGGTAACTCAGCCTCGATTA,-0.6

row,Sequence,PBM binding z-score
1,ATCTCTAGGTAAAGATAGTTCCGTGAATGCAAAT,-0.0164
2,GCAGACAGGTGAAACGCAGTTAACTCAGGGTGGC,-0.62
3,CGTCCAAGGTCAAAGCTCAGTGAAGAGATGACGG,3.56
4,CCTACTGGGCCATCAGGTCTTTGATATCAACGTT,-0.126
5,CGTACTGGGCCAAGGTCATTGATCAGTCAAAGCA,1.57
6,AGAATGAGGTTACCAAAGATCATGGAAACGCTTG,1.21
7,ATCTCTAGGTAGCCAAGTTCAGTGAATGCCGAAC,0.591
8,ATATGTAGGTTAAGGGTCATTCACGTTGGTTCGC,2.33
9,TCTGCTAGGTCAACGATGGTCAGCTGATCTGCTA,0.835
10,ACTATTACTTGACTTAGGGCAACCGATACGACGC,0.983
11,CAAACTATGTCACGAAAGGTCAAAGTCGAATGAC,1.55
12,CCGACTGGGGCAAAGGTTAACATACTCAGTACGA,0.365
13,TCTTGTAGATCAATAGAGGTTAAGAGAGTGCGCT,0.589
14,TAGCCTAGGTCAGATCGGGCCAGCATACGCTATA,-0.834
15,TCTTGTAGATCAAGCAGGTTAAGAGAGCCTGAGT,0.088
16,AGATTGAGGTTATTAAGATCAGGGAATTGCGGTC,1.55
17,ACTATTAGTTGTCTTAGGGCAACCGATACGACGC,0.518
18,ATATGTAGGTTAGCTGGGGTCATTAAGACTAGGC,1.83
19,TCTTGTAGATCAGCTGGTTAAGAAAGCTGGCCAA,0.269
20,TGTCAAAGTTCAAAGGTAACGCAAGTATCCACAC,4.42
